From PubChem BioAssay (NCATS)
Inconclusive results are not listed. Where a call stands in place of a potency, no number is given. Activity calls are given as the source filed them. Calls come from the whole dose curve; as a rule, active = well fitted cell-killing curve with a large enough effect; inconclusive = small, poorly fitted or top-dose-only effect; inactive = flat fitted curve, though single readings scatter. Numbered stars: 1 amine (or outer) side, 2 acyl side, 3 side chain; on linkers, the order of the positions; unused ones are H or OH. Bridge positions count the residues as written; N and C are the ends. Square brackets hold non-standard residues; d marks the D form. Peptide text beside a SMILES is read from it. I, II: the chains in the order shown. Actinocin(9to1) = Cc1c2oc3c(C)ccc(C(=O)[*:1])c3nc-2c(C(=O)[*:2])c(N)c1=O; NMeV = CN[C@H](C(=O)O)C(C)C; Sar = CNCC(=O)O

Assay: qHTS of pediatric cancer cell lines to identify multiple opportunities for drug repurposing: Confirmatory screen for SK-N-SH cells (AID 1347129);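 note: cells exposed to compound for 48 h before viability read; nearly all actives have a fitted effect of over 60% in size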
Conditions: SK-N-SH neuroblastoma cell viability; series mostly up to 46.1 µM
Description: Drug repurposing or repositioning has been offered as a strategy for drug development in oncology programs. This approach has special potential for childhood cancers and other rare or orphan diseases, where the expected return on new drug development has been a disincentive to pharmaceuticals.
In this project we exploit the poly-pharmacology of drugs to discover new indications via phenotypic screening of a panel of 19 well-characterized cell lines derived from solid tumors seen in children and adolescents. The goal is to identify approved drugs with previously unrecognized anticancer properties that has the potential to reveal new mechanisms and biological processes involved in carcinogenesis or drug resistance. We employed a titration-based paradigm (quantitative high-throughput screening or qHTS), where all compounds were tested at multiple concentrations for their effect on cell viability. Concentration-response curves (CRCs) were derived directly from the primary screen, and both potency and efficacy values were used to identify compounds with robust bioactivity profiles. We screened the NIH Chemical Genomics Center (NCGC) Pharmaceutical Collection (NPC) and Mechanism Interrogation Plate (MIPE) small molecule collections of approved and investigational compounds against these cell lines; and measured metabolically active cells after 48 hours of compound treatment as a proxy for cell viability.
Assay Submitter: Nathalia J. Martinez, National Center for Advancing Translational Sciences, National Institutes of Health, Rockville, MD, USA; email: natalia.martinez@nih.gov
[1] Shen, M et al. Quantitative high-throughput phenotypic screening of pediatric cancer cell lines identifies multiple opportunities for drug repurposing. Oncotarget 2017 Dec 19;9(4):4758-4772. PMID 29435139.
The cells were obtained from University of North Carolina (UNC), Pediatric Preclinical Testing Program (PPT), and Coriell Institute (CI).
qHTS cell viability assay:
Cells were assayed in growth media at a density of 500-1,000 cells/well. Five microliters of cells were dispensed into 1,536-well, white, solid-bottom, TC-treated plates (Greiner Bio One) using a multidrop dispenser and incubated at 37 degrees C, 5% CO2, under a humidified atmosphere for 5 hours. Twenty-three nanoliters of compounds and controls (neutral control DMSO or positive control bortezomib at final concentration of 2.3 µM) were subsequently transferred by Kalypsys pintool. For primary screens, the MIPE collection was tested at 11-point dilutions (final concentrations range from 0.78 nM to 46 µM) and the NPC collection at 8-point dilutions (final concentrations range from 0.59 nM to 46 µM). Compounds tested in follow-up screens were assayed at 11-point dilutions. Cells were incubated for 48 hours, followed by addition of 3 µL of CellTiter-Glo (Promega). After a 15 min incubation at room temperature, samples were analyzed for luminescence intensity using a ViewLux High-throughput CCD imager equipped with clear filters.
Potency is the fitted concentration of half-maximal effect.

SMILES | Potency
C[C@]12C=CC(=O)C=C1CC[C@@H]1[C@@H]2[C@@H](O)C[C@@]2(C)[C@H]1CC[C@]2(O)C(=O)CO | inactive
COc1c(C)c2c(c(O)c1C/C=C(\C)CCC(=O)O)C(=O)OC2 | 18.7 µM (active)
C=C1C[C@H]2[C@@H]3C=C(C)C4=CC(=O)CC[C@]4(C)[C@H]3CC[C@]2(C)[C@@]1(OC(C)=O)C(C)=O | inactive
CN(C)/N=N/c1nc[nH]c1C(N)=O | inactive
CCCCC(=O)O[C@]1(C(=O)CO)CC[C@H]2[C@@H]3CCC4=CC(=O)CC[C@]4(C)[C@H]3[C@@H](O)C[C@@]21C | inactive
CCCCC(CC)CN=C(N)NC(N)=NCCCCCCN=C(N)NC(N)=NCC(CC)CCCC (stereo unspecified) | 11.8 µM (active)
COCc1c(C(C)C)nc(C(C)C)c(/C=C/[C@@H](O)C[C@@H](O)CC(=O)O)c1-c1ccc(F)cc1 | 0.418 µM (active)
CC(=O)Oc1ccc(C(c2ccc(OC(C)=O)cc2)c2ccccn2)cc1 | inactive
C[C@@H]1C[C@H]2[C@@H]3CCC4=CC(=O)C=C[C@]4(C)[C@@]3(F)[C@@H](O)C[C@]2(C)[C@H]1C(=O)CO | inactive
CC(=O)OCC(=O)[C@@]1(OC(C)=O)[C@@H](C)C[C@H]2[C@@H]3C[C@H](F)C4=CC(=O)C=C[C@]4(C)[C@@]3(F)[C@@H](O)C[C@@]21C | inactive
COc1cc(C=C2CCC/C(=C\c3ccc(O)c(OC)c3)C2=O)ccc1O | 18.7 µM (active)
NC(CO)(CO)CO | inactive
CCC(C(=O)OCCN(CC)CC)c1ccccc1 (stereo unspecified) | inactive
NC(=O)CC[C@@H]1NC(=O)[C@H](Cc2ccccc2)NC(=O)[C@H](Cc2ccc(O)cc2)NC(=O)CCSSC[C@@H](C(=O)N2CCC[C@H]2C(=O)N[C@@H](CCCN=C(N)N)C(=O)NCC(N)=O)NC(=O)[C@H](CC(N)=O)NC1=O | inactive
CN(C)C(=S)SC(=S)N(C)C | inactive
CC(=O)OCC(=O)[C@@]1(O)CC[C@H]2[C@@H]3CCC4=CC(=O)C=C[C@]4(C)[C@H]3[C@@H](O)C[C@@]21C | inactive

SMILES | Potency
C[C@]12CCC(=O)C=C1CC[C@H]1[C@@H]3CC[C@](O)(C(=O)CO)[C@@]3(C)C[C@H](O)[C@@]12F | inactive
CC(=O)[C@H]1CC[C@H]2[C@@H]3C[C@H](C)C4=CC(=O)CC[C@]4(C)[C@H]3[C@@H](O)C[C@]12C | inactive
CCOc1ccc2nc3cc(N)ccc3c(N)c2c1 | 14.8 µM (active)
CC1(C)O[C@@H]2C[C@H]3[C@@H]4C[C@H](F)C5=CC(=O)CC[C@]5(C)[C@H]4[C@@H](O)C[C@]3(C)[C@]2(C(=O)CO)O1 | inactive
CC(=O)OCC(=O)[C@@]12OC(C)(C)O[C@@H]1C[C@H]1[C@@H]3C[C@H](F)C4=CC(=O)C=C[C@]4(C)[C@@]3(F)[C@@H](O)C[C@@]12C | inactive
CC(=O)OCC(=O)[C@@]1(O)[C@H](C)C[C@H]2[C@@H]3CCC4=CC(=O)C=C[C@]4(C)[C@@]3(F)[C@@H](O)C[C@@]21C | inactive
C[C@H]1C[C@H]2[C@@H]3CCC4=CC(=O)C=C[C@]4(C)[C@@]3(Cl)[C@@H](O)C[C@]2(C)[C@@]1(O)C(=O)CO | inactive
C[C@@H]1C[C@H]2[C@@H]3C[C@H](F)C4=CC(=O)C(Cl)=C[C@]4(C)[C@@]3(F)[C@@H](O)C[C@]2(C)[C@@]1(O)C(=O)CO | inactive
C[C@]12C=CC(=O)C=C1[C@@H](F)C[C@@H]1[C@@H]2[C@@H](O)C[C@@]2(C)[C@H]1CC[C@]2(O)C(=O)CO | inactive
CCCCCCC[N+](CC)(CC)CCCCc1ccc(Cl)cc1 | 20.9 µM (active)
CC(C)(C(=O)c1cccnc1)c1cccnc1 | inactive
COc1cccc2c1C(=O)c1c(O)c3c(c(O)c1C2=O)C[C@@](O)(C(=O)CO)C[C@@H]3O[C@H]1C[C@H](N)[C@H](O)[C@H](C)O1 | 1.32 µM (active)
Oc1ccc(O)cc1 | inactive
C[n+]1c2cc(N)ccc2cc2ccc(N)cc21 (tested in a mixture with another compound) | 8.33 µM (active)
Cc1c2oc3c(C)ccc(C(=O)N[C@@H]4C(=O)N[C@H](C(C)C)C(=O)N5CCC[C@H]5C(=O)N(C)CC(=O)N(C)[C@@H](C(C)C)C(=O)O[C@@H]4C)c3nc-2c(C(=O)N[C@@H]2C(=O)N[C@H](C(C)C)C(=O)N3CCC[C@H]3C(=O)N(C)CC(=O)N(C)[C@@H](C(C)C)C(=O)O[C@@H]2C)c(N)c1=O (I: T[dV]P[Sar][NMeV] / II: T[dV]P[Sar][NMeV]; ester I:1-I:C, II:1-II:C; linker I:N-II:N via Actinocin(9to1)) | 0.0118 µM (active)
